Measured values from PubChem BioAssay.
“And” between values parts separate entries of the source, which are not always exact repeats. Identical values can stand only once. The source made the active and inactive calls.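 The calls were made as follows: active = inhibition at or above 50% relative to wild type and mutant plate controls; inactive = inhibition below 50%.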

Assay: loss of swimming-algae plug formation – whole organism, Chlamydomonas reinhardtii, WT vs cilia-less mutant, absorbance, 96-well, primary screen (AID 463189);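 also: 0% = wild type cc124 cells in DMSO and 100% = ciliumless bld1 mutant cells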
Conditions: Chlamydomonas reinhardtii gravitaxis, OD600 absorbance, 2 days; at 10 µM; stronger effect = higher value

SMILES	inhibition
CN1CCCC1CCOC(C)(c1ccccc1)c1ccc(Cl)cc1 (stereo not given)	11.5% (inactive)
COc1ccc2c(c1)c(CC(=O)O)c(C)n2Cc1ccc(Cl)cc1	-1.76% (inactive)
O=C1OC(=O)C2C3CCC(O3)C12 (stereo not given)	2.39% (inactive)
COc1cc2c(cc1OC)[C@@H](c1ccccc1)CN(C)CC2	8.36% (inactive)
COc1ccc(CCCOc2cc(CCn3ccnc3)ccc2OC)cc1	1.24% (inactive)
C[C@]12C=CC(=O)C=C1CC[C@@H]1C2=CC[C@]2(C)[C@@H](C(=O)CN3CCN(c4cc(N5CCCC5)nc(N5CCCC5)n4)CC3)CC[C@@H]12	3% (inactive)
C=CCn1c(=O)c2c(nc(-c3ccc(S(=O)(=O)O)cc3)n2C)n(C)c1=O	4.78% (inactive)
Cn1cnc2c(NC3CCCC3)ncnc21	0.556% (inactive)
CN(C(=O)CCCOc1ccc2[nH]c(=O)ccc2c1)C1CCCCC1	3.15% (inactive)
CC(C)(C)[C@]1(O)CCN2C[C@H]3c4ccccc4CCc4cccc(c43)[C@@H]2C1	3.49% (inactive) and -7.42% (inactive)
CC(C)(Oc1ccc(C2CC2(Cl)Cl)cc1)C(=O)O (stereo not given)	1.41% (inactive)
NC(N)=N/N=C/c1c(Cl)cccc1Cl	3.64% (inactive)
O=C(O)C1=CC(=C(c2ccc(O)c(C(=O)O)c2)c2ccc(O)c(C(=O)O)c2)C=CC1=O	0.098% (inactive)
Cc1cccc(C)c1NC(=O)C[N+](C)(C)C	7.92% (inactive)
COc1cccc(OC)c1OCCNCC1CSc2ccccc2O1 (stereo not given)	10.3% (inactive)
Cc1nc2c([nH]1)c(=O)n(C)c(=O)n2Cc1ccco1	0.516% (inactive)
NCCNS(=O)(=O)c1cccc2cnccc12	-4.46% (inactive)
CC(=O)OCC1=C(C(=O)O)N2C(=O)[C@@H](NC(=O)CSc3ccncc3)[C@H]2SC1	6.67% (inactive)
Clc1ccccc1C(c1ccccc1)(c1ccccc1)n1ccnc1	96% (active)
O=C1C(SCCO)=C(SCCO)C(=O)c2ccccc21	152% (active)

SMILES	inhibition
COc1ccc(-c2ccc(N)[n+](CCCC(=O)O)n2)cc1	7.29% (inactive)
COc1c2c(nc3ccccc13)OC(C(C)(O)CO)C2 (stereo not given)	6.88% (inactive)
OCC1O[C@H](O)C(Cl)C(O)C1O (stereo not given in full)	4.68% (inactive)
CC(=O)[C@]1(O)Cc2c(O)c3c(c(O)c2[C@@H](O[C@H]2C[C@H](N)[C@H](O)[C@H](C)O2)C1)C(=O)c1ccccc1C3=O	-16.2% (inactive)
C[C@H](Cc1ccc(O)c(O)c1)[C@@H](C)Cc1ccc(O)c(O)c1	-6.71% (inactive)
O=C(O)C1=CCCNC1	5.21% (inactive)
NC1(C(=O)O)CC1	5.31% (inactive)
OC(CN1CCC(Cc2ccc(F)cc2)CC1)c1ccc(Cl)cc1 (stereo not given)	-0.098% (inactive)
Cc1cccc(C2CN(C)CCc3c2cc(O)c(O)c3Cl)c1 (stereo not given)	3.56% (inactive)
O=C(O)/C=C/C(O)c1ccc(Cl)cc1 (stereo not given)	-3.97% (inactive)
CC(C)N(CCC(=O)c1ccc2ccccc2c1)Cc1ccccc1	10.3% (inactive)
CC(C)NCC(O)c1cc(O)cc(O)c1 (stereo not given)	11.3% (inactive)
O=C(O)[C@H]1NCCC[C@H]1C(=O)O	-0.478% (inactive)
N[C@@H](Cc1cnc[nH]1)C(=O)O	-1.75% (inactive)
CCCn1c(=O)c2[nH]c(-c3ccc(OCC(=O)Nc4ccc(C#N)cc4)cc3)nc2n(CCC)c1=O	4.77% (inactive)
C=CC1(C)CC(=O)C2(O)C(C)(O1)C(OC(C)=O)C(O)C1C(C)(C)CCC(O)C12C (stereo not given)	-1.2% (inactive)
O=c1ccc2ccc(O)c(O)c2o1	-4.31% (inactive)
Cc1nc2n(c(=O)c1CCN1CCC(c3noc4cc(F)ccc34)CC1)CCCC2	2.59% (inactive)
O=c1c(O)c(-c2ccc(O)c(O)c2)oc2cc(O)cc(O)c12	2.39% (inactive)
CC(=O)NCCc1c[nH]c2ccc(O)cc12	-4.58% (inactive)
